40 molecules from PubChem BioAssay (NCATS) can be followed below.

Where “and” joins values, the source holds several entries; their conditions need not be identical. Equal entries are not always repeated. Records with an inconclusive call do not appear. Where a call stands in place of a potency, no number is given. Calls of active or inactive are those of the source. Calls follow the shape of the dose curve; as a rule, active = well fitted cell-killing curve with a large enough effect; inconclusive = small, poorly fitted or top-dose-only effect; inactive = no such curve, though single readings can be large or run the other way.
Potency is read from the fitted curve at half-maximal effect.

A short description of the assay: qHTS of pediatric cancer cell lines to identify multiple opportunities for drug repurposing: Primary screen for SJ-GBM2 cells (AID 1347091). The following applies: SJ-GBM2 viability, CellTiter-Glo luminescence, 48 h; series mostly up to 46 µM. The source says: Drug repurposing or repositioning has been offered as a strategy for drug development in oncology programs. This approach has special potential for childhood cancers and other rare or orphan diseases, where the expected return on new drug development has been a disincentive to pharmaceuticals.
In this project we exploit the poly-pharmacology of drugs to discover new indications via phenotypic screening of a panel of 19 well-characterized cell lines derived from solid tumors seen in children and adolescents. The goal is to identify approved drugs with previously unrecognized anticancer properties that has the potential to reveal new mechanisms and biological processes involved in carcinogenesis or drug resistance. We employed a titration-based paradigm (quantitative high-throughput screening or qHTS), where all compounds were tested at multiple concentrations for their effect on cell viability. Concentration-response curves (CRCs) were derived directly from the primary screen, and both potency and efficacy values were used to identify compounds with robust bioactivity profiles. We screened the NIH Chemical Genomics Center (NCGC) Pharmaceutical Collection (NPC) and Mechanism Interrogation Plate (MIPE) small molecule collections of approved and investigational compounds against these cell lines; and measured metabolically active cells after 48 hours of compound treatment as a proxy for cell viability.
Assay Submitter: Nathalia J. Martinez, National Center for Advancing Translational Sciences, National Institutes of Health, Rockville, MD, USA; email: natalia.martinez@nih.gov
[1] Shen, M et al. Quantitative high-throughput phenotypic screening of pediatric cancer cell lines identifies multiple opportunities for drug repurposing. Oncotarget 2017 Dec 19;9(4):4758-4772. PMID 29435139.
The cells were obtained from University of North Carolina (UNC), Pediatric Preclinical Testing Program (PPT), and Coriell Institute (CI).
qHTS cell viability assay:
Cells were assayed in growth media at a density of 500-1,000 cells/well. Five microliters of cells were dispensed into 1,536-well, white, solid-bottom, TC-treated plates (Greiner Bio One) using a multidrop dispenser and incubated at 37 degrees C, 5% CO2, under a humidified atmosphere for 5 hours. Twenty-three nanoliters of compounds and controls (neutral control DMSO or positive control bortezomib at final concentration of 2.3 µM) were subsequently transferred by Kalypsys pintool. For primary screens, the MIPE collection was tested at 11-point dilutions (final concentrations range from 0.78 nM to 46 µM) and the NPC collection at 8-point dilutions (final concentrations range from 0.59 nM to 46 µM). Compounds tested in follow-up screens were assayed at 11-point dilutions. Cells were incubated for 48 hours, followed by addition of 3 uL of CellTiter-Glo (Promega). After a 15 min incubation at room temperature, samples were analyzed for luminescence intensity using a ViewLux High-throughput CCD imager equipped with clear filters.
Background: Quantitative high-throughput screening tests each substance at several concentrations.
`Cc1onc(-c2ccccc2Cl)c1C(=O)N[C@@H]1C(=O)N2[C@@H]1SC(C)(C)[C@@H]2C(=O)O`: the Potency entry is “inactive”.
`COc1ccccc1OCC(O)COC(N)=O` (stereo not given): the Potency entry was “inactive”.
In the case of `CS(=O)(=O)c1ccc([C@@H](O)[C@@H](CO)NC(=O)C(Cl)Cl)cc1`, the Potency result is “inactive”.
As to `CC(C)(C#N)c1cc(Cn2cncn2)cc(C(C)(C)C#N)c1`, the Potency entry is “inactive”.
In the case of `CC(C)C[C@H](NC(=O)[C@H](CCc1ccccc1)NC(=O)CN1CCOCC1)C(=O)N[C@@H](Cc1ccccc1)C(=O)N[C@@H](CC(C)C)C(=O)[C@@]1(C)CO1`, the Potency is 66.8 nM (active) and 29.6 nM (active).
With `Cc1noc(NS(=O)(=O)c2ccc(N)cc2)c1C`, the Potency entry was “inactive”.
With `Cc1ncc([N+](=O)[O-])n1CCO`, the Potency result was “inactive”.
Consider `C[C@@H](NCCCc1cccc(C(F)(F)F)c1)c1cccc2ccccc12`, for which the Potency result is “inactive”.
For the molecule `Cn1nnc2c(C(N)=O)ncn2c1=O`, the Potency entry is “inactive”.
On to `CO[C@@]12[C@H](COC(N)=O)C3=C(C(=O)C(C)=C(N)C3=O)N1C[C@@H]1N[C@@H]12`, for which the Potency was 14.8 µM (active).
On to `O=C(NCC1CN(c2ccc(N3CCOCC3=O)cc2)C(=O)O1)c1ccc(Cl)s1` (stereo not given), for which the Potency entry is “inactive”.
For the molecule `O=C(O)c1cccnc1`, the Potency entry is “inactive”.
On to `C[C@@H]1CN(c2c(F)c(N)c3c(=O)c(C(=O)O)cn(C4CC4)c3c2F)C[C@H](C)N1`, for which the Potency result was “inactive”.
Turning to `CN(C)CCc1c[nH]c2ccc(CS(=O)(=O)N3CCCC3)cc12`, the Potency result is “inactive”.
Take `O=C(O)C1CCCN(CCC=C(c2ccccc2)c2ccccc2)C1` (stereo not given): the Potency result is “inactive”.
The same measure for `COc1c(N2CCNC(C)C2)c(F)cc2c(=O)c(C(=O)O)cn(C3CC3)c12` (stereo not given): “inactive”; for `CC(N)C12CC3CC(CC(C3)C1)C2` (stereo not given): “inactive”.
The same measure for `O[C@@H](CNC[C@H](O)[C@H]1CCc2cc(F)ccc2O1)[C@@H]1CCc2cc(F)ccc2O1`: 20.9 µM (active); for `C[C@@H]1C[C@H]2[C@@H]3CCC4=CC(=O)C=C[C@]4(C)[C@@]3(Cl)[C@@H](O)C[C@]2(C)[C@@]1(OC(=O)c1ccco1)C(=O)CCl`: 9.35 µM (active); for `O=S(=O)(O)CCS`: “inactive”.
On to `O=c1oc2c(O)c(O)cc3c(=O)oc4c(O)c(O)cc1c4c23`, for which the Potency result was “inactive”.
For `CC1=C(C(=O)O)N2C(=O)[C@@H](NC(=O)C(N)c3ccccc3)[C@H]2SC1` (stereo not given in full), the Potency result is “inactive”.
With `CCC(=O)O[C@]1(C(=O)SCF)[C@H](C)C[C@H]2[C@@H]3C[C@H](F)C4=CC(=O)C=C[C@]4(C)[C@@]3(F)[C@@H](O)C[C@@]21C`, the Potency entry was “inactive”.
Consider `CCCN[C@H]1CCc2nc(N)sc2C1`, for which the Potency entry is “inactive”.
As to `CC(C)(Sc1cc(C(C)(C)C)c(O)c(C(C)(C)C)c1)Sc1cc(C(C)(C)C)c(O)c(C(C)(C)C)c1`, the Potency entry was “inactive”.
The entry for `CCOC(=O)c1ccc(OC(=O)CCCCCN=C(N)N)cc1` is “inactive”.
Turning to `CC(C)OC(=O)OCOP(=O)(CO[C@H](C)Cn1cnc2c(N)ncnc21)OCOC(=O)OC(C)C`, the Potency entry was “inactive”.
In the case of `CN1CCN(c2c(F)cc3c(=O)c(C(=O)O)cn(CCF)c3c2F)CC1`, the Potency entry is “inactive”.
As to `N[C@@H](Cc1ccc(O)c(O)c1)C(=O)O`, the Potency entry was “inactive”.
The same measure for `Nc1nc(N)c2nc(CNc3ccc(C(=O)NC(CCC(=O)O)C(=O)O)cc3)cnc2n1` (stereo not given): 0.0833 µM (active); for `O=C(N[C@H](CO)[C@H](O)c1ccc([N+](=O)[O-])cc1)C(Cl)Cl`: “inactive”.
In the case of `COc1ccc2c(c1)c(CC(=O)OCC(=O)O)c(C)n2C(=O)c1ccc(Cl)cc1`, the Potency result was “inactive”.
Take `COC(=O)Nc1nc2ccc(C(=O)c3ccccc3)cc2[nH]1`: the Potency is 0.376 µM (active).
As for `Cc1nnc(C(=O)NC(C)(C)c2nc(C(=O)NCc3ccc(F)cc3)c(O)c(=O)n2C)o1`, the Potency entry was “inactive”.
`CCC(C)(C)c1ccc(CC(C)CN2C[C@@H](C)O[C@@H](C)C2)cc1` (stereo not given in full): the Potency entry is “inactive”.
In the case of `COCCCOc1cc(C[C@@H](C[C@H](N)[C@@H](O)C[C@H](C(=O)NCC(C)(C)C(N)=O)C(C)C)C(C)C)ccc1OC`, the Potency result is “inactive”.
Consider `Nc1nc(F)nc2c1ncn2[C@@H]1O[C@H](CO)[C@@H](O)[C@@H]1O`, for which the Potency is 0.935 µM (active).
Take `Cc1ccnc2c1NC(=O)c1cccnc1N2C1CC1`: the Potency entry was “inactive”.
Turning to `O=c1cc(O)c(Cl)c[nH]1`, the Potency result was “inactive”.
The figure for `COC(=O)Nc1nc2ccc(S(=O)c3ccccc3)cc2[nH]1` (stereo not given) is 596 nM (active) and 14.8 µM (active).
